Compound activity from PubChem.
The list is not random: actives were taken first. Their share in the collection is about 21%.
Shiga toxin inh: A qHTS for Small Molecule Inhibitors of Shiga Toxin. Vero cells, Shiga toxin protein synthesis inhibition reporter. inhibition, % at 38.7 µM. 290,000 tested, 9.2% active. AID 2315, 2010; in the data active = inhibition mostly above about 28%, no sharp cut-off; inactive = mostly below about 43%; also: 0% is about no effect
Pf growth 48h: Primary qHTS for delayed death inhibitors of the malarial parasite plastid, 48 hour incubation. 310,000 tested, 5.9% active. AID 504832, 2011. Potency, µM (series often up to 28.7 µM), without a hit: at the top dose activity change, negative = inhibition, hits mostly inhibitors. P. falciparum luciferase growth in erythrocytes, 48 h; also: potency is read from the fitted curve at half-maximal effect; % is scaled to controls: 0 for no effect and ±100 for the full control effect
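Erythrocytes infected with P. falciparum carrying an integrated firefly luciferase reporter (2% hematocrit, 0.1% parasitemia final) were exposed to compounds in RPMI 1640 with 0.5% Albumax at 37 C, 5% CO2. Growth inhibition was scored as reduced luminescence.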
Cycloheximide cs: Cycloheximide Counterscreen for Small Molecule Inhibitors of Shiga Toxin; cell reporter, cycloheximide protein synthesis inhibition counterscreen; max response, %; 300,000 tested, 12% active; in the data active = max response mostly above about 13%, no sharp cut-off; inactive = mostly below about 14%; also: read at 38.3 µM for the half of the compounds with a filed dose; 0% is about no effect
Pf growth 96h: Primary qHTS for delayed death inhibitors of the malarial parasite plastid, 96 hour incubation | P. falciparum luciferase reporter growth, 96 h | 320,000 tested, 6.9% active | Potency, µM (top dose mostly 28.7 µM), without a hit: at the top dose activity change, negative = inhibition, actives largely listed as inhibitors; also: potency is read from the fitted curve at half-maximal effect; % is scaled to controls: 0 for no effect and ±100 for the full control effect
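Plates of compound plus infected erythrocytes (2% hematocrit, 0.05% parasitemia final) incubate 96 hours, 37 C, 5% CO2. Detection reagent added; reduced luminescence from the parasites' luciferase reporter flags inhibition.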
NS1 function inh: qHTS Assay for Inhibitors of Influenza NS1 Protein Function; 270,000 tested, 0.4% active; AID 2326, 2010; Potency, µM (series often up to 46.1 µM), inactives show at the top dose activity, positive = more growth; calls by dose curve; also: potency is read from the fitted curve at half-maximal effect; actives are rising curves; nearly all actives have a fitted effect of over 50% in size
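Read-out: OD600 growth recovery of NS1-expressing budding yeast. Cells grown overnight at 30C in -URA glucose medium, washed, resuspended and diluted 1:100 in 2% galactose assay medium, pH 6.0. Same strain lacking NS1 served as positive control.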
* = called active by the depositor; i = inactive; ? = inconclusive; . = no result given; [ ] = dose if it differs, or a comment. Unless noted, calls follow the shape of the dose curve; as a rule, active = well fitted inhibition curve with a large enough effect; inconclusive = small, poorly fitted or top-dose-only effect, or another doubt; inactive = no such curve, though single readings can be large or run the other way.

SMILES	Shiga toxin inh	Pf growth 48h	Cycloheximide cs	Pf growth 96h	NS1 function inh
CC(C)CC(=O)Nc1ccccc1-c1nnn(CC(=O)N2CCc3ccccc3C2)n1	-15	-3%	-4	9%	-6%
COc1cccc(-c2c(C(=O)N/N=C/c3ccc(C)s3)nnn2-c2nonc2N)c1	-8	10µM*	-4	4.1µM*	6%
O=C(NCc1cccnc1)c1cccc(NS(=O)(=O)c2ccc(Br)cc2)c1	.	3%	.	23%	.
Cn1cnc([N+](=O)[O-])c1Sc1nc2ccccc2[nH]1	-5	?	0	?	8%
Oc1cc(NCCc2cccnc2)cc2cccnc12	.	12µM*	.	8.3µM*	.
C/C=C(\C)C(=O)OC1c2c(ccc3ccc(=O)oc23)OC(C)(C)C1OC(C)=O (configuration not stated)	-2	8.3µM*	-2	?	-3%
N#Cc1cnc2nc(SCc3ccccc3)nn2c1	70*	101%	35*	189%	1%
COc1cccc(NC(=O)c2ccc(CN3CCN(c4ccccc4)CC3)cc2)c1	27*	12µM*	17*	41%	-32%
O=C(Nc1nc2ccccc2[nH]1)C1CC1	45	83%	23*	100%	.
CCC(C(=O)NC1CCCCCC1)n1nc(C)c2c(C)n(-c3ccccc3)nc2c1=O (configuration not stated)	32	?	16	10µM*	2%
CC1CCN(C(=O)c2ccc3c(c2NCCO)C(=O)c2ccccc2C3=O)CC1	-4	?	3	.	1%
CCc1ccccc1NC(=O)c1cc(-c2ccc(OC)cc2)on1	1	35%	-1	?	3%
Nc1ccc2oc(-c3ccc4nc[nH]c4c3)nc2c1	27	-72%	16*	?	8%
C[C@@]12C(=O)N(CCc3c[nH]c4ccccc34)CC(=O)N1[C@H]1c3ccccc3OC[C@@H]1[C@@H]2c1ccccc1	.	12µM*	.	6.6µM*	.
Cn1c(SCC(=O)NC2(C#N)CCCCC2)nnc1-c1cccnc1	-14	-20%	4	-16%	11%
O=C(CCC1CCCN(C(=O)c2ccco2)C1)NCc1ccccc1F (configuration not stated)	19	41%	12	-5%	3%
CCc1c(C)sc(NC(=O)c2cc(C3CC3)on2)c1C#N	-10	.	-3	?	-9%
O=C(NCc1cccnc1)Nc1ccc(Cl)c(Cl)c1	59*	24%	26*	22%	5%
Cn1c(SCC(=O)N2c3ccccc3CCc3ccccc32)nnc1-c1ccc(O)cc1	36	12µM*	3	-15%	0%
S=C(Nc1ccc(Cl)cc1)Nc1cccc2cnccc12	19	?	18	12µM*	-62%
CCOc1ccc(CCNC(=O)COC(=O)c2ccc(OC(C)C)cc2)cc1OCC	.	12µM*	.	?	.
O=C(CCC1COc2ccccc2O1)NC1CCCCC1 (configuration not stated)	27	.	36*	119%	-8%
CC(=C/c1ccccc1)/C=N/NC(=O)c1ccccn1	23*	?	33*	13%	-38%
Cc1noc(C)c1C(=O)Nc1nc2ccc(Cl)cc2s1	89*	50%	42*	49%	-22%
Oc1ccccc1N=Cc1c(O)ccc2oc3c(c12)CCCC3	10	?	8	?	-67%
SMILES	Shiga toxin inh	Pf growth 48h	Cycloheximide cs	Pf growth 96h	NS1 function inh
CCOC(=O)C1=C(C)N=c2s/c(=C\c3ccc(OCC(=O)O)cc3)c(=O)n2C1c1ccc(OC(C)C)cc1 (configuration not stated)	2	?	1	0.41µM*	?
CCn1c(CNc2ccc(C)cc2C)nnc1SCC(=O)N1CCCc2ccccc21	7	?	-3	.	-4%
O=C(Nc1cnc2ccccn2c1=O)c1ccc(F)cc1	58*	172%	33*	13µM*	?
Cc1ccc2nc(NC(=O)C3CCCN(S(=O)(=O)c4cccnc4)C3)sc2c1 (configuration not stated)	-24	13µM*	1	8%	-67%
CC(=O)N1CCc2cc(S(=O)(=O)CCC(=O)N3CCN(C(=O)c4ccco4)CC3)ccc21	2	?	-1	?	1%
O=C(Cc1ccc(Cl)cc1)NCC(=O)N1CCCCCC1	12	?	-1	12µM*	-9%
Cc1cc(C(=O)N/N=C/c2ccc(OC(=O)c3ccccc3Br)cc2)n[nH]1	29	7%	11	-4%	-2%
CCC(=O)Nc1nc2ccc([N+](=O)[O-])cc2s1	14	81%	10	46%	-55%
COC(=O)C1CCCN1S(=O)(=O)c1ccc([N+](=O)[O-])cc1 (configuration not stated)	.	0%	-5	?	1%
CCc1cc2c(COC(=O)c3cccc(NS(C)(=O)=O)c3)cc(=O)oc2cc1O	-7	?	-3	5.2µM*	9%
COc1ccc(OC)c(NC(=O)Nc2cnccn2)c1	46	56%	16*	?	-12%
CCCOc1ccccc1N/C(N)=N/c1nc(C)cc(C)n1	-15	15µM*	-3	-23%	?
CCNC(=S)N(CCc1c(C)[nH]c2ccc(Cl)cc12)Cc1cccnc1	-2	12µM*	-3	?	1%
CN1C(=S)SC(N2OC3C(=O)N(c4ccccc4)C(=O)C3C2c2ccc(Cl)cc2)C1(C)C (configuration not stated)	-4	28%	-2	0%	-5%
CNC(=O)c1cccc(N2CCCC2=O)c1	-17	20%	11	19%	3%
CC(C)(C)NC(=O)c1sccc1C(=O)O	51*	48%	22*	?	-75%
CN[C@@H](c1ccncc1)[C@@H](NC)c1ccncc1	.	.	.	.	0%
COC(=O)c1c(NC(=O)c2ccc(S(=O)(=O)N3CCOCC3)cc2)sc2c1CCN(C)C2	-6	13µM*	-2	?	-9%
Cc1ccc(NC(=O)CCn2cnc3ccccc3c2=O)cc1	23	3%	13	?	-2%
Cc1ccc(CCC(=O)Nc2ccc(Br)cc2)o1	15	34%	18*	?	-23%
CC(C)(C)c1ccc(-c2n[nH]c(=S)n2CCCN2CCOCC2)cc1	-14	?	-3	10%	0%
O=C(Cn1cc2c(n1)CCCCC2)Nc1c(F)cc(F)cc1Br	-10	6%	0	8%	-3%
CCOC(=O)CN1C=C(c2ccc3ccccc3n2)C(C[N+](=O)[O-])c2ccccc21 (configuration not stated)	22	.	11*	5%	1%
Cc1cc(=O)oc2cc(O)c(N=Nc3ccccc3)cc12	-6	?	-3	32%	-1%
COC(=O)c1ccc(CN2CCN(C(C)C)C(CCO)C2)cc1 (configuration not stated)	-3	50%	-2	?	13%
O=C(COC(=O)c1cc(=O)[nH]c2ccccc12)c1cccs1	-2	9%	-1	?	0%
Cc1nc2ccc(-c3nc4cc(N)ccc4o3)cc2[nH]1	27*	?	21*	?	14%
Cc1cc(C)n2nc(C(=O)Nc3ccc4c(c3)OCO4)nc2n1	61*	53%	32*	5%	?
COc1ccc(-c2nc3nc(C)cc(=O)n3[nH]2)cc1	17	.	-1	25%	9%
